High-throughput results as filed in PubChem BioAssay.
Only some compounds are listed: those with a hit (about 3.5% of all), similar ones and a draw of the others.
TEAD-YAP block: TEAD-YAP interaction inhibition; HEK-TIYL cells, TEAD-Gal4/YAP UAS-luciferase luminescence; inhibition, % at 9.12 µM; 640,000 tested, 1.4% active; AID 1259422; in the data active means inhibition above about 32%;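 further: 0% = median of test compound wells and 100% = reference inhibitor wells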
MITF primary: human MITF inhibition, primary screen; O75030; AlphaScreen MITF homodimerization, bead proximity signal; inhibition, % at 2.6 µM; 650,000 tested, 0.91% active; in the data active means inhibition above about 50%;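 further: 0% = vehicle wells with protein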
GPR151 ag: activators of human GPR151 | Q8TDV0 | PathHunter beta-arrestin GPR151 cells, luminescence | activation, % at 11.2 µM | 650,000 tested, 1% active; in the data active means activation above about 4.9%;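 further: 0% = median of compound wells and 100% = cells with positive control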
Target sequence (Q8TDV0 whole entry, looked up): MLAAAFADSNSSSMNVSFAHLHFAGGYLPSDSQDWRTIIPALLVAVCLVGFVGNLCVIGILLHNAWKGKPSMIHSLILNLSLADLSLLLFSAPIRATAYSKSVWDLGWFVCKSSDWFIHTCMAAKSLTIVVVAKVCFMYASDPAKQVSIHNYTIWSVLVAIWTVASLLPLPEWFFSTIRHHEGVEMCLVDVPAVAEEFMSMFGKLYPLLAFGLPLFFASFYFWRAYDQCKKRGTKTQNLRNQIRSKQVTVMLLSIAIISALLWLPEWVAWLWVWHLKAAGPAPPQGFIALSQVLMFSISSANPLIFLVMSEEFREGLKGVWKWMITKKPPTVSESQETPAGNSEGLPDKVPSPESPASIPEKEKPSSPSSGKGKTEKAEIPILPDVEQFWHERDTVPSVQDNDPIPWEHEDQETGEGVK
FBW7 act: human FBW7 E3 ligase activation, primary screen; Q969H0; AlphaScreen FBW7–phospho-cyclin E peptide binding, activator screen; normalized activity (activation), % at 26.1 µM; 650,000 tested, 0.13% active; in the data active means normalized activity above about 1.9%;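 further: purified mutant Fbw7 with reduced substrate affinity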
Starred values were filed as active, the others as inactive.

COc1cc(CN2CCC(C(=O)N3CCCC(C)C3)CC2)ccc1O (stereo unspecified) was read as TEAD-YAP block 5, MITF primary 24, GPR151 ag 2 and FBW7 act 0.
`COC(=O)c1c(C)oc2c1cc(NS(=O)(=O)c1ccc(OC)cc1)c1ccccc12` gave TEAD-YAP block 51*, MITF primary 2, GPR151 ag -1 and FBW7 act 0.
For COc1ccc(NC(=O)c2cnc(N3CCN(c4ccccn4)CC3)c3ccccc23)cc1OC the results were TEAD-YAP block 84*, MITF primary 2, GPR151 ag 2 and FBW7 act 0.
`Cc1ccc(S(=O)(=O)N2CCCCC2CCNC(=O)C(=O)NCCc2ccco2)cc1` (stereo unspecified) gave TEAD-YAP block 47*, MITF primary 5, GPR151 ag 0 and FBW7 act 0.
For CCOCCCNc1nc2ccccc2n2nnnc12 the results were TEAD-YAP block -15, MITF primary 7, GPR151 ag -1 and FBW7 act 0.
For O=C(O)COc1ccc(N2C(=O)c3ccccc3C2=O)cc1 the results were TEAD-YAP block -2, MITF primary 16, GPR151 ag -1 and FBW7 act 0.
`N#Cc1c(-c2ccc(F)cc2)cc(C2CC2)nc1N` gave TEAD-YAP block -17, MITF primary 0, GPR151 ag -1 and FBW7 act 0.
For COc1cccc(O)c1CN1CCN(CC(C)C)C(CCO)C1 (stereo unspecified) the results were TEAD-YAP block 17, MITF primary 12, GPR151 ag -2 and FBW7 act 0.
`Cc1ccc(Cl)cc1N(CC(=O)Nc1c(C)n(C)n(-c2ccccc2)c1=O)S(C)(=O)=O` gave TEAD-YAP block 7, MITF primary 0, GPR151 ag 1 and FBW7 act 0.
`Cn1c(SCC(=O)Nc2ccc3nc(SCC(=O)N4CCc5ccccc54)sc3c2)nc2sc3c(c2c1=O)CCCC3` gave TEAD-YAP block 3, MITF primary 10, GPR151 ag 0 and FBW7 act 0.
`CC1CCN(S(=O)(=O)N2CCCC(C(=O)O)C2)CC1` (stereo unspecified) gave TEAD-YAP block 1, MITF primary -8, GPR151 ag -1 and FBW7 act 0.
Screening COc1cc([N+](=O)[O-])ccc1NC(=O)C(C)Oc1ccc2c(C)cc(=O)oc2c1 (stereo unspecified) returned TEAD-YAP block 10, MITF primary 14, GPR151 ag -2 and FBW7 act 0.
For CCOC(=O)C1=C(N)n2c(s/c(=C/c3cccs3)c2=O)=C(C(=O)OCC)C1c1cccs1 (stereo unspecified) the results were TEAD-YAP block 41*, MITF primary 1, GPR151 ag 0 and FBW7 act 0.
Cc1ccc(/C=N/NC(=O)c2ccncc2)c(O)c1 was read as TEAD-YAP block 20, MITF primary 57*, GPR151 ag -1 and FBW7 act 0.
`CSc1ccc(CNC(C)(C)CO)cc1` gave TEAD-YAP block 7, MITF primary 12, GPR151 ag 0 and FBW7 act 0.
`NC(=O)c1ccc(-c2nc(NCCN3CCOCC3)c3ncn(-c4ccsc4)c3n2)cc1` gave TEAD-YAP block 33*, MITF primary 21, GPR151 ag 1 and FBW7 act 0.
`Cc1ccc(/C=C(\C#N)C(=O)Nc2cccc(Cl)c2Cl)o1` gave TEAD-YAP block -2, MITF primary 8, GPR151 ag 0 and FBW7 act 0.
`O=C(NC1c2ccccc2-c2ccccc21)c1cccc([N+](=O)[O-])c1` gave TEAD-YAP block 54*, MITF primary -2, GPR151 ag -1 and FBW7 act 0.
For COc1ccccc1-n1c(SCC(=O)Nc2nccs2)nnc1-c1ccncc1 the results were TEAD-YAP block 62*, MITF primary 10, GPR151 ag -2 and FBW7 act 0.
Screening N#CCSc1ccc2nnc(-c3ccccn3)n2n1 returned TEAD-YAP block -8, MITF primary 7, GPR151 ag 0 and FBW7 act 3.8*.
CCn1c2ccccc2n2cc(-c3ccc(Br)cc3)nc12 was read as TEAD-YAP block -12, MITF primary -11, GPR151 ag 3 and FBW7 act 2.3*.
Cc1cccn2cc(-c3ccc(NC(=O)C(C)(C)C)cc3)nc12 was read as TEAD-YAP block 64*, MITF primary -13, GPR151 ag -4 and FBW7 act 0.
CCc1ccc(Nc2nc(-c3sc(C)nc3C)cs2)cc1 was read as TEAD-YAP block 47*, MITF primary 12, GPR151 ag -2 and FBW7 act 0.
